This passage reports growth results from PubChem BioAssay (NCI).

Holding throughout (assay): NCI-60 one-dose screen, 48 h (100 = growth as untreated, 0 = no growth, -100 = all killed)
What all share (conditions): 10 µM unless noted

The test system of assay [1] is NCI-H23 lung.
For assay [2], the system named is NCI-H226 lung.
Assay [3] has as its system NCI-H322M lung.
In assay [4] the test system is HOP-62 NSCLC.
Assay [5] relates to NCI-H460 lung.
In assay [6] the test system is HOP-92 NSCLC.
Assay [7] has as its system NCI-H522 lung.
For assay [8], the system named is A549/ATCC NSCLC.
Assay [9] deals with 786-0 renal.
In assay [10] the test system is COLO 205 colon.
For assay [11], the system named is DU-145 prostate.
Assay [12] concerns K-562 leukemia.
For assay [13], the system named is MALME-3M melanoma.
For assay [14], the system named is MDA-MB-231 breast.
Assay [15] relates to SF-268 CNS.
For assay [16], the system named is SF-295 CNS.
For assay [17], the system named is SF-539 CNS.
The subject of assay [18] is UACC-257 melanoma.

Compounds without any hit were thinned out: in the full panel of roughly 83,000, 20% have a hit.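 For each line, cells grew in 96-well plates with the test compound present at a single concentration for 48 hours.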 Values without a mark were called inactive. Activity calls are given as the source filed them. Rule for the calls: active = growth percent below 10; inactive = the rest.

Regarding `C=C1C(=O)O[C@H]2[C@H]1CC/C(COC(=O)/C=C\C(=O)NCc1ccc(Cn3c(=O)sn(CCCC)c3=O)cc1)=C\CC[C@@]1(C)O[C@@H]21`, the growth is -61.4% (active) in [1]; -70.4% (active) in assay [2]; 35.4% in [3]; -35.7% (active) in assay [4]; -54.3% (active) in assay [5]; -67.7% (active) in assay [6]. Moreover, the growth in assay [7] is -44.5% (active); in [8], 0.708% (active); in assay [9], -76.8% (active); in [10], -51.2% (active); in [11] it was -95.5% (active); in [12] it was 0.287% (active). Also, the growth in [13] is -93.3% (active); in [14], -84.4% (active); in [15], -64.4% (active); in assay [16] it was 65.1%; in assay [17] it was -98.9% (active); in assay [18], -52.8% (active).
Regarding `Cn1ccnc1C(=O)/C=C/c1ccc(C(=O)Nc2ccc(S(F)(F)(F)(F)F)cc2)cc1`, the growth was 17.8% in assay [1]; 43.9% in [2]; 15.4% in [3]; 24.4% in [4]; -4.08% (active) in assay [5]; 95.8% in [6]. In addition, the growth is 42.9% in [7]; 31.5% in assay [8]; 15.9% in [9]; 9.14% (active) in assay [10]; 15.6% in assay [11]; 2.18% (active) in assay [12]. In addition, the growth was 59.6% in [13]; 22.4% in assay [14]; 15.3% in assay [15]; 32.7% in assay [16]; -37.1% (active) in assay [17]; 42.4% in assay [18].
For `COc1ccc(-c2c(N)n[nH]c2-c2ccccc2O)cc1OC`, the growth in [1] was 93.1%; in assay [2], 99.6%; in assay [3], 102%; in assay [4], 88.9%; in assay [5], 107%; in assay [6], 74%. In addition, the growth is 85% in assay [7]; 95.2% in assay [8]; 97.2% in assay [9]; 98.1% in [10]; 116% in [11]; 87.2% in assay [12]. Also, the growth in [13] is 62.8%; in [14] it was 78.7%; in assay [15], 100%; in assay [16] it was 101%; in [17], 86.5%; in assay [18], 100%.
With `CC(C)c1ccc(NC(=O)Cc2ccc(Nc3ncnc4cc(-c5cnn(CCN(C)C)c5)ccc34)cc2)cc1`, the growth in assay [1] was -61.7% [30 µM] (active); in assay [2], 50.6% [30 µM]; in [3], -99.7% [30 µM] (active); in assay [4] it was -0.67% [30 µM] (active); in assay [5], -90.5% [30 µM] (active); in assay [6] it was -45.3% [30 µM] (active). Moreover, the growth in assay [7] is -45.3% [30 µM] (active); in [8], -35.7% [30 µM] (active); in assay [9], -59.1% [30 µM] (active); in assay [10] it was -46.7% [30 µM] (active); in [11], -97.5% [30 µM] (active); in [12], -34.9% [30 µM] (active). The growth is -88.7% [30 µM] (active) in assay [13]; -77.8% [30 µM] (active) in [14]; -62.3% [30 µM] (active) in assay [15]; -61.9% [30 µM] (active) in [16]; -88.8% [30 µM] (active) in assay [17]; 54.7% [30 µM] in assay [18].
Regarding `COc1ccc(OC)c(/C=C2\COc3ccc(O)c(O)c3C2=O)c1`, the growth was 48.9% in assay [1]; 85.2% in assay [2]; 54.3% in assay [3]; 30.2% in assay [4]; 4.53% (active) in assay [5]; 56.7% in [6]. In addition, the growth in assay [7] was -33.4% (active); in assay [8], 48.1%; in [9] it was 22.4%; in assay [10], 95.3%; in assay [11] it was 3.87% (active); in [12] it was 5.87% (active). Besides, the growth in [13] was -5.32% (active); in [14] it was 9.33% (active); in [15], 15.9%; in assay [16], 78.4%; in [17], -23.1% (active); in assay [18], 49.4%.
On to `CCCCOc1nc2ccc(Cl)cc2cc1/C=C/C(=O)/C=C1/CC(c2cc3cc(Cl)ccc3nc2OCCCC)Nc2ccccc2N1` (centres undefined), for which the growth was 87.2% in assay [1]; 90.8% in assay [2]; 103% in [3]; 94.8% in assay [4]; 85% in assay [5]; 77.3% in [6]. Moreover, the growth in [7] was 90.4%; in [8], 94.2%; in assay [9], 99.1%; in assay [10], 90.9%; in assay [11] it was 103%; in [12], 91.7%. Further, the growth in [13] is 79.4%; in [14] it was 81%; in assay [15] it was 97.9%; in assay [16] it was 96.2%; in [17] it was 91.9%; in [18], 100%.
For `COc1ccc(OC)c(C(=O)Nc2cccc(-c3cc(=O)c4ccccc4o3)c2)c1`, the growth in assay [1] is 92.8%; in [2] it was 92.4%; in assay [3], 86.9%; in assay [4], 89.1%; in [5] it was 90%; in assay [6] it was 93.7%. For the same molecule, the growth is 68.1% in assay [7]; 88.8% in [8]; 92.6% in assay [9]; 104% in assay [10]; 88.1% in assay [11]; 90.1% in assay [12]. The growth in assay [13] is 83.3%; in assay [14] it was 83.4%; in [15], 74.2%; in assay [16], 88.6%; in [17], 84.4%; in [18], 100%.
As for `Cc1nc(Nc2cccc(NC(=O)Nc3ccc(Cl)cc3)c2)c2ccccc2n1`, the growth was 96% in assay [1]; 90.4% in assay [2]; 89.7% in [3]; 107% in assay [4]; 70.5% in assay [5]; 90.7% in [6]. The growth in [7] is 68.6%; in assay [8], 91.6%; in assay [9], 96.1%; in [10] it was 103%; in assay [11], 91.7%; in assay [12] it was 67.6%. For the same molecule, the growth in assay [13] was 87.3%; in assay [14], 86.4%; in assay [15] it was 102%; in [16], 88.2%; in assay [17], 94.6%; in assay [18], 101%.
